From PubChem
aSyn 5UTR act: Activators via SNCA 5'UTR binding, MLPCN | AID 1814, 2009 | actives 7.1% (n = 300,000) | activity score, % (tested at 7.5 µM), hits read low | alpha-synuclein 5'UTR reporter, activators screen; in the data active = activity score below about -60%
Numbers without * were called inactive. Not all results are given here.

For Cc1no[n+]([O-])c1COc1ccccc1/C=N/n1nnnc1N the results were aSyn 5UTR act -99*.
For COC(=O)c1ccc(OS(=O)(=O)N(C)C)cc1 the results were aSyn 5UTR act -88*.
Screening COc1ccc(NC(=O)c2cc3ccccc3o2)cn1 returned aSyn 5UTR act -216*.
For Cc1cc(C(=O)COC(=O)c2ccc(N)c([N+](=O)[O-])c2)c(C)n1Cc1ccc2c(c1)OCO2 the results were aSyn 5UTR act -164*.
Screening CCCCOc1ncnc2c1[nH]c1ccc(C)cc12 returned aSyn 5UTR act -93*.
Screening COc1cccc(NC(=O)NCCC2=CCCCC2)c1 returned aSyn 5UTR act -183*.
Fc1cc(Br)ccc1NC(=S)Nc1ccccc1 was read as aSyn 5UTR act -115*.
For c1ccc(CCNc2ncnc3c2cnn3-c2ccccc2)cc1 the results were aSyn 5UTR act -149*.
O=C(Nc1nc(NC(=O)c2ccco2)n(-c2ccccc2)n1)c1ccccc1 was read as aSyn 5UTR act 79.
C=CCNc1nc(Nc2ccccc2F)nc(OCC)n1 was read as aSyn 5UTR act -122*.
For CC(C)c1cc(C(=O)Nc2cccc(C(F)(F)F)c2)no1 the results were aSyn 5UTR act -102*.
For Cc1cc(C)c2c3c(sc2n1)C1(CCSCC1)C(C#N)=C(N)O3 the results were aSyn 5UTR act -90*.
`O=C(Nc1cccc(-c2nc3ccccc3s2)c1)c1cccs1` gave aSyn 5UTR act -63*.
For O=C(Nc1ccccc1)C1=C[C@@H](c2ccc3c(c2)OCO3)C[C@@H](OCCCCO)O1 the results were aSyn 5UTR act -112*.
Screening CCc1ccc(CNC(=O)Cc2ccc(NC(=O)C3=C(C)OCCS3)cc2)cc1 returned aSyn 5UTR act 66.
c1ccc(CCNCC2COc3ccccc3O2)cc1 (stereo not drawn) was read as aSyn 5UTR act -64*.
`COCCCNC(=O)COC(=O)c1ccc(-c2nc3ccccc3s2)s1` gave aSyn 5UTR act -68*.
For O=C1NC(=O)/C(=C\c2ccc(OCc3cccc(C(=O)O)c3)c(Cl)c2)N1 the results were aSyn 5UTR act 70.
For Cc1ccc(Oc2cnc3ccccc3n2)cc1 the results were aSyn 5UTR act -127*.
For CN(C)c1ccc(C(=O)NCC2CCCO2)cc1 (stereo not drawn) the results were aSyn 5UTR act -107*.
`CC(=O)Nc1cccc(C(=O)/C=C/c2ccc(Br)cc2)c1` gave aSyn 5UTR act -76*.
`O=[N+]([O-])c1ccc(C2=NN(c3ccccc3)C(c3ccco3)C2)cc1` (stereo not drawn) gave aSyn 5UTR act -75*.
`CCCN1CCN(CCCNC(=O)c2ccc3nc(N4CCC(C)CC4)sc3c2)CC1` gave aSyn 5UTR act -169*.
For Cc1cccc(NC(=O)c2ccc(Cl)c(S(=O)(=O)N3CCCC3)c2)n1 the results were aSyn 5UTR act -68*.
Screening O=C(NC(=S)NCc1nc2ccccc2[nH]1)c1ccc(F)cc1 returned aSyn 5UTR act -119*.
Screening COc1ccc(-c2noc(-c3ccc(Cl)cc3[N+](=O)[O-])n2)cc1OC returned aSyn 5UTR act -118*.
`O=C(/C=C/c1ccccc1Cl)c1ccc(O)cc1` gave aSyn 5UTR act -360*.
For CCc1ccc(-c2cc(C(=O)Nc3c(C)n(C)n(-c4ccccc4)c3=O)c3ccccc3n2)s1 the results were aSyn 5UTR act -68*.
`COc1ccccc1/C=N/NC(=O)c1csc(C)c1C` gave aSyn 5UTR act -78*.
Screening Cc1ccc(-c2nc3ccccc3[nH]2)cc1NC(=S)NC(=O)c1ccccc1Br returned aSyn 5UTR act -67*.
COc1ccc(Nc2cc(C)c3c(O)cccc3n2)cc1 was read as aSyn 5UTR act -140*.
For C/C(=N\Nc1ccc(C)c(Cl)c1)c1cccnc1 the results were aSyn 5UTR act -105*.
`Cc1occc1C(=O)NNC(=O)c1ccccc1F` gave aSyn 5UTR act -82*.
`COCc1cc(C)nc2sc(C(=O)NN)c(-n3cccc3)c12` gave aSyn 5UTR act 71.
For O=C(N/N=C/c1cc([N+](=O)[O-])ccc1O)c1cccc2cc[nH]c12 the results were aSyn 5UTR act 68.
For Cc1[nH]c2ccccc2c1CN1CCc2ccccc2C1 the results were aSyn 5UTR act -62*.
Screening O=C(CCc1ccccc1)Nc1c(F)cccc1F returned aSyn 5UTR act -133*.
Screening CCCCCCC(=O)Nc1ccc(Cl)cn1 returned aSyn 5UTR act -88*.
`Cc1ccc(C(=O)Nc2ccc3c(c2)ncn3C)cc1` gave aSyn 5UTR act -115*.
`O=C(Nc1ccc(Nc2ccccc2)cc1)Nc1ccccc1Cl` gave aSyn 5UTR act -227*.
For CCCc1nc2oc3c(NCc4ccccn4)ncnc3c2c2c1COC(C)(C)C2 the results were aSyn 5UTR act 53.
Screening CCc1nc(C)c(C(=O)N2CCCC(C(=O)Nc3cccc(-c4cccc(C)c4)c3)C2)o1 (stereo not drawn) returned aSyn 5UTR act -77*.
Screening O=C(/C=C/c1ccco1)Oc1cc(Br)cc(/C=N/NC(=O)c2ccccc2O)c1 returned aSyn 5UTR act 96.
For O=C(NC(=S)Nc1ccc(O)cc1)c1ccccc1Cl the results were aSyn 5UTR act -161*.
`Cc1ccc(OCc2cc(C(=O)NCC(C)(C)N3CCOCC3)no2)cc1C` gave aSyn 5UTR act -122*.
O=C(/C=C/c1ccc(F)cc1)NC(=S)NNC(=O)c1cnccn1 was read as aSyn 5UTR act 95.
`CC(C)n1nnnc1SCC(=O)c1ccc2c(c1)OCCO2` gave aSyn 5UTR act -145*.
`O=C(CSCc1ccccc1)N=Nc1c(O)[nH]c2ccccc12` gave aSyn 5UTR act -79*.
For Cc1ccc(/C=C2/C(=O)ON=C2c2ccccc2)o1 the results were aSyn 5UTR act -66*.
For CCCc1cc(C(=O)Nc2cccc([N+](=O)[O-])c2)cs1 the results were aSyn 5UTR act -105*.
Cc1cc(O)c(-c2cc(C(=O)Nc3cccnc3)[nH]n2)cc1C was read as aSyn 5UTR act -188*.
`COc1cc(Cl)ccc1OCc1cc(C(=O)N(C)CC2CCCCO2)no1` (stereo not drawn) gave aSyn 5UTR act -139*.
`CCCc1c(C(=O)N/N=C/c2ccc(OC)c(OCc3ccccc3)c2)nnn1-c1nonc1N` gave aSyn 5UTR act -95*.
Cc1ccc(NC(=O)CSc2nnc(-c3cccs3)o2)cc1S(=O)(=O)N(C)C was read as aSyn 5UTR act -164*.
COc1ccc(C(=O)Cc2ccc(OC)c(OC)c2)cc1 was read as aSyn 5UTR act -109*.
N/C(=N\OC(=O)c1ccccc1Br)c1ccc([N+](=O)[O-])cc1 was read as aSyn 5UTR act -103*.
For O=C(Nc1ccc(NC(=O)C2CC2)cc1)c1cccs1 the results were aSyn 5UTR act -169*.
Screening N#C/C(=C\c1cccs1)C(=O)Nc1ccccn1 returned aSyn 5UTR act -75*.
For CC(=O)c1sc(NCc2ccc(C)cc2)nc1C the results were aSyn 5UTR act -168*.
`N#C/C(=C\c1ccc([N+](=O)[O-])cc1)C(=O)Nc1ccccc1O` gave aSyn 5UTR act -112*.
For O=C(Nc1ccccc1)Nc1ccc2ncoc2c1 the results were aSyn 5UTR act -119*.
Screening O=C(c1ccco1)N1CCN(c2nc3ccsc3c(=O)s2)CC1 returned aSyn 5UTR act -98*.
Cc1ccccc1C(=O)O/N=C(\N)c1ccc([N+](=O)[O-])cc1 was read as aSyn 5UTR act -127*.
Screening O=C(O)c1ccc(N/N=C/C=C/c2ccccc2)cc1 returned aSyn 5UTR act -125*.
Screening Cc1cccc(NC(=S)NNC(=O)c2ccccc2Br)c1 returned aSyn 5UTR act -129*.
